ChEMBL document CHEMBL1961873, “Compounds: GSK PKIS; Assays: Nanosyn kinase panel” (2012)

Columns and labels:
[1] = molecular target: T1, Tyrosine-protein kinase receptor TYRO3 (Homo sapiens) (UniProt Q06418); conditions: at 1 µM
T1 sequence (whole entry): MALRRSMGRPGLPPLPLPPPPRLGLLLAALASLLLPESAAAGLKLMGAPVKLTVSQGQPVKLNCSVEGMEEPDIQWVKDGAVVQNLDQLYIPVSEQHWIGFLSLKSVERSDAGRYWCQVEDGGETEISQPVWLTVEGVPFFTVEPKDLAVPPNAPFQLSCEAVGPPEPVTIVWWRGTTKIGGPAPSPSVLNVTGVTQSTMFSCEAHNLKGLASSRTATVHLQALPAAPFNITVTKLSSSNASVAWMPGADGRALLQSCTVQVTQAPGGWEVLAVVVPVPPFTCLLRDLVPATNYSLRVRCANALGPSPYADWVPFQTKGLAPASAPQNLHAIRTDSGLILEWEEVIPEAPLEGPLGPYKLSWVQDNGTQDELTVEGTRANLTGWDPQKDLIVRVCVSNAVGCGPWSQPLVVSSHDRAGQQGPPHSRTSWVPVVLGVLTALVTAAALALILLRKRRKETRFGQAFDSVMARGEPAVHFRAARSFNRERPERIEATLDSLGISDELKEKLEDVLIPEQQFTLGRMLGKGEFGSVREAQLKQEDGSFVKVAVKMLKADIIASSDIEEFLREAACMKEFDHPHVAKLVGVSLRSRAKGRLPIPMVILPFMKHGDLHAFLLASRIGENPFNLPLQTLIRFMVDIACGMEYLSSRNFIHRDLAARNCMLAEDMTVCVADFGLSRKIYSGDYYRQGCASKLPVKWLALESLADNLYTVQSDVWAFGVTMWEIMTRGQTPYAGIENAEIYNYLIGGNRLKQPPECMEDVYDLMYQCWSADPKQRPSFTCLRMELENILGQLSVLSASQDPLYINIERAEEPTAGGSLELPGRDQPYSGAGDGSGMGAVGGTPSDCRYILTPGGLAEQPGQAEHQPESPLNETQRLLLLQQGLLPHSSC

[2] = molecular target: Tyrosine-protein kinase Yes (Homo sapiens) (UniProt P07947); conditions: at 0.1 µM
Chain of Tyrosine-protein kinase Yes (Homo sapiens) (P07947 2-543 limits assumed): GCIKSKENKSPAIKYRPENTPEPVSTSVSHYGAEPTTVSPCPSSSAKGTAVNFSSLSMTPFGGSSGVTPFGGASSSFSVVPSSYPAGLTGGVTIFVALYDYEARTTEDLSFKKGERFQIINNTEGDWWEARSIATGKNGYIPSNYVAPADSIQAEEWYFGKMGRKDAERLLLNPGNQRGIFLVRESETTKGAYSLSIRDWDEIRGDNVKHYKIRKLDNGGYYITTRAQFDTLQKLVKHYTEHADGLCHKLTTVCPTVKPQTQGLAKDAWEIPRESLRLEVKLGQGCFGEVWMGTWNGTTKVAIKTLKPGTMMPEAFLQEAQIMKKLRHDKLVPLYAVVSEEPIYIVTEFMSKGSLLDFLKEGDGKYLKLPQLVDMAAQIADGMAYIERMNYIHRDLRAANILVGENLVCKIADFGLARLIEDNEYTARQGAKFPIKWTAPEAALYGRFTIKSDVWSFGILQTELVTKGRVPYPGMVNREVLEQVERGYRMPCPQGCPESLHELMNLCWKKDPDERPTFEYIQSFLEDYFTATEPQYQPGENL

[3] = molecular target: Tyrosine-protein kinase Yes (Homo sapiens) (UniProt P07947); conditions: at 1 µM
[4] = molecular target: T2, Tyrosine-protein kinase ZAP-70 (Homo sapiens) (UniProt P43403); conditions: at 0.1 µM
T2 sequence (whole entry): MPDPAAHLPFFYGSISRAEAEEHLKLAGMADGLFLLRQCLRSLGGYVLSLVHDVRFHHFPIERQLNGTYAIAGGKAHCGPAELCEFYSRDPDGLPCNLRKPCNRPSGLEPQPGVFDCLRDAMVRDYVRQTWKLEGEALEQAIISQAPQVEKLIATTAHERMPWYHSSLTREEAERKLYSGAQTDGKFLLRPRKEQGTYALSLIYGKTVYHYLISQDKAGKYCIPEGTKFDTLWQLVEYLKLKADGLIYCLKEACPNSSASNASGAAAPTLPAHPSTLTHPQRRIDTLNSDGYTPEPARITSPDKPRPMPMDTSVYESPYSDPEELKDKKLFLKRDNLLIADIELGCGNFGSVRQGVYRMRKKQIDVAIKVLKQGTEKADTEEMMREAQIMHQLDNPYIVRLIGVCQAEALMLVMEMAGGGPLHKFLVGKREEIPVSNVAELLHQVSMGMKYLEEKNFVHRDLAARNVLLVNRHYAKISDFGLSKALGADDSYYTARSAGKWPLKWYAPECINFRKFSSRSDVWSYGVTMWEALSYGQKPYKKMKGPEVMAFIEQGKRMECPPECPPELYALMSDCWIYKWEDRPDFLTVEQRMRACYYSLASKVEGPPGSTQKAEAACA

[5] = molecular target: T2, Tyrosine-protein kinase ZAP-70 (Homo sapiens); conditions: at 1 µM
[6] = molecular target: Serine/threonine-protein kinase B-raf (Homo sapiens) (UniProt P15056); conditions: at 0.1 µM
Chain of Serine/threonine-protein kinase B-raf (Homo sapiens) (P15056 whole entry): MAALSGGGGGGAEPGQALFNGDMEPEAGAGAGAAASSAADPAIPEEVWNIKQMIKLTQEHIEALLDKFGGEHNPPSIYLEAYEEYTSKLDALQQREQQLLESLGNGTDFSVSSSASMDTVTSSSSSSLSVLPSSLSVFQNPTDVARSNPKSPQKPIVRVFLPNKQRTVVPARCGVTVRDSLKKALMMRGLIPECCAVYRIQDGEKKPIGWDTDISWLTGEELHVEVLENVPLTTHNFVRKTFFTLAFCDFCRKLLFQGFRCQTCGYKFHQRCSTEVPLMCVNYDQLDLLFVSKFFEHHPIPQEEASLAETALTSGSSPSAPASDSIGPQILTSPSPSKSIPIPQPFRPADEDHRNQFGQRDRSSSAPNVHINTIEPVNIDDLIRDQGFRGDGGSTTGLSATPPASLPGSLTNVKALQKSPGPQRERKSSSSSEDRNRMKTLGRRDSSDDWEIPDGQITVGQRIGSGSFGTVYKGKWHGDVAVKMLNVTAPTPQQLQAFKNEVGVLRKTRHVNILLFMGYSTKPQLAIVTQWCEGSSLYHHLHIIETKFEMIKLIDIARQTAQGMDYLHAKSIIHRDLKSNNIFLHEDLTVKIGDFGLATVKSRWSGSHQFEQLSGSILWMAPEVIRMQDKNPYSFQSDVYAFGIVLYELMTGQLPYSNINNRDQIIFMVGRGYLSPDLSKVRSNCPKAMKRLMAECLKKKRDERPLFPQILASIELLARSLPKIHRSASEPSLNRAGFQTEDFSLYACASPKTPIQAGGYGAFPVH

[7] = molecular target: Serine/threonine-protein kinase B-raf (Homo sapiens) (UniProt P15056); conditions: at 1 µM
[8] = system: Serine/threonine-protein kinase B-raf (Homo sapiens), P15056 [V600E]; conditions: at 0.1 µM
Chain of Serine/threonine-protein kinase B-raf (Homo sapiens), P15056 [V600E] (P15056 whole entry V600E): as the sequence (P15056 whole entry) above, with V600E counted along it

[9] = system: Serine/threonine-protein kinase B-raf (Homo sapiens), P15056 [V600E]; conditions: at 1 µM
[10] = molecular target: RAF proto-oncogene serine/threonine-protein kinase (Homo sapiens) (UniProt P04049); conditions: at 0.1 µM;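 note: values are mean CRAF kinase inhibition from profiling of the GSK Published Kinase Inhibitor Set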
Chain of RAF proto-oncogene serine/threonine-protein kinase (Homo sapiens) (P04049 whole entry): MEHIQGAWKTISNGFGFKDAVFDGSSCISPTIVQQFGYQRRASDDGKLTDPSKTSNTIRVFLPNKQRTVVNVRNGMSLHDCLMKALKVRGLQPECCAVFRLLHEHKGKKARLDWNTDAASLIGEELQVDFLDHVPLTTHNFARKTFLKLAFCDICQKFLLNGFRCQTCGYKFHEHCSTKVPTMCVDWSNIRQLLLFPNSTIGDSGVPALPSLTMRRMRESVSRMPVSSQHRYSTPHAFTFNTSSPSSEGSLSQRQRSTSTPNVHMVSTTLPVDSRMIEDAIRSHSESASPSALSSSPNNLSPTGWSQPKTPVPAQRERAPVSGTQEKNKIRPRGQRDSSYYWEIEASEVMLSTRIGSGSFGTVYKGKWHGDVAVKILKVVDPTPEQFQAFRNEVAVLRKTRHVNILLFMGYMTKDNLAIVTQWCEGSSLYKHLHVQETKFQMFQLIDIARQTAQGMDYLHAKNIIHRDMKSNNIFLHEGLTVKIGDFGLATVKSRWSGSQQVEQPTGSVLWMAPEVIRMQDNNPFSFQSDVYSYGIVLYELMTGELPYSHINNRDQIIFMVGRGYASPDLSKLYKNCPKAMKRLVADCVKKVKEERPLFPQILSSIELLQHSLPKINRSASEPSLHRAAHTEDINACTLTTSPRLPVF

| SMILES | inhibition [1] | inhibition [2] | inhibition [3] | inhibition [4] | inhibition [5] | inhibition [6] | inhibition [7] | inhibition [8] | inhibition [9] | inhibition [10] |
| --- | --- | --- | --- | --- | --- | --- | --- | --- | --- | --- |
| FC(F)(F)c1ccc(-c2nn3ncccc3c2-c2ccnc(Nc3ccc4c(c3)OCCO4)n2)cc1 | 5.58% | 30% | 83.3% | 5.79% | 5.21% | -1.63% | -1.17% | -1.85% | -1.18% | -0.32% |
| CCCN1CCCC(c2ccc(Nc3nc(Nc4cc(F)ccc4C(N)=O)c4cc[nH]c4n3)c(OC)c2)C1 (stereo not drawn) | 7.19% | 5.09% | 9.04% | 7.83% | 28.7% | 11.6% | 40.1% | 11.2% | 35.5% | 1.24% |
| CCn1c(-c2nonc2N)nc2ccc(F)cc21 | 5.61% | 4.26% | 8.39% | 3.33% | 2.76% | 8.45% | 7.77% | 9.84% | 7.05% | -0.53% |
| Cc1ccc(O)cc1Nc1ccnc2ccc(S(C)(=O)=O)cc12 | 19.1% | 89.3% | 99% | 2.4% | 1.31% | 15.3% | 32.5% | 13.8% | 26% | -4.03% |
| NS(=O)(=O)c1ccc(Nc2cc(-c3cccc(O)c3)n[nH]2)cc1 | 9.19% | 2.39% | 5.84% | 4.04% | 6.29% | 7.97% | 8.05% | 6.98% | 6.29% | 1.44% |
| CN(C)C(=O)O[C@H]1CN[C@H](C#Cc2cc3ncnc(Nc4ccc(OCc5cccc(F)c5)c(Cl)c4)c3s2)C1 | 2.13% | 1.37% | 3.86% | 0.97% | 3.33% | 3.09% | 6.19% | 3.55% | 5.77% | 3.11% |
| CC(C)c1ccc(Nc2nccc(-c3cnn4ncccc34)n2)cc1 | 4.27% | 3.25% | 6.98% | 1.01% | 6.84% | 4.59% | 13.7% | 5.11% | 11.6% | 0.59% |
| NS(=O)(=O)c1cccc(Nc2cc(-c3ccc(F)cc3)n[nH]2)c1 | 19.7% | 2.67% | 12.1% | 1.39% | 2.54% | 5.14% | 4.96% | 3.81% | 5.31% | 0.49% |
| Cc1ccc(Nc2ccnc(Nc3cccc(C(N)=O)c3)n2)cc1O | 55% | 33.5% | 78.5% | -1.9% | 6.83% | 6.53% | 10.4% | 5.95% | 8.26% | 6.98% |
| Cc1cc(Cl)cc2c1NC(=O)C2=NNc1ccc(S(N)(=O)=O)cc1 | 3.93% | 0.95% | 2.2% | 1.82% | 1.81% | 4.13% | 1.81% | 4.19% | 2.74% | 0.2% |
| COc1cc(/C=N/Nc2ncnc3c2cnn3C(C)C)ccc1O | 25.9% | 11.9% | 50.8% | 1.87% | 4.45% | 2.16% | 2.26% | 2.21% | 1.64% | 9.62% |
| NS(=O)(=O)c1ccc(NC=C2C(=O)Nc3ccc4ncsc4c32)cc1 | 42.4% | 9.65% | 41.5% | 3.29% | 11.9% | 15.4% | 60.5% | 16.6% | 61.2% | 11.6% |
| COc1ccc(-c2nn3ncccc3c2-c2ccnc(Nc3cccc(C(F)(F)F)c3)n2)cc1 | 4.06% | 26.3% | 79.8% | -0.73% | 1.1% | 4.3% | 6.08% | 4.63% | 4.39% | -2.4% |
| COC(=O)Nc1nc2cc(Oc3ccc(NC(=O)Nc4cccc(Br)c4)cc3)ccc2[nH]1 | 15.3% | 4.4% | 6.98% | 5.03% | 3.22% | 13% | 20.6% | 11.3% | 20.8% | -5.74% |
| N#Cc1cccc(Nc2nccc(-c3cnn4ncccc34)n2)c1 | 47.8% | 5.64% | 37% | 3.19% | 13.3% | 19.5% | 65.2% | 18.8% | 65% | -0.47% |
| Cc1ccc(C(=O)NC2CC2)cc1-c1ccc2[nH]ncc2c1 | -0.85% | -1.92% | -0.56% | -3.94% | -1.58% | -6.03% | -6.48% | -3.87% | -3.07% | -2.17% |
| NC(=O)c1sc(-n2cnc3ccccc32)cc1OCc1ccccc1Br | 1.89% | 2.41% | 7.85% | -2.78% | -2.62% | 5.54% | 6.15% | 4.91% | 3.77% | 3.4% |
| COC(=O)c1ccc2c(c1)C(=Cc1cc(Br)c(O)c(Br)c1)C(=O)N2 | 12.4% | 0.08% | 12.2% | 3.31% | 5.41% | 9.11% | 19.7% | 7.27% | 18.2% | 3.01% |
| COc1cc2ncnc(Nc3ccc4c(cnn4Cc4ccccc4)c3)c2cc1OC | 12.6% | 39.4% | 79.9% | -3.74% | 2.96% | 3.75% | 3.3% | 2.5% | 1.8% | 0.11% |
| C[C@@H](Oc1cc(-n2cnc3ccc(OC[C@@H](O)CO)cc32)sc1C(N)=O)c1ccccc1Cl | 1.84% | -2.39% | 4.27% | -0.38% | -0.42% | -1.12% | -0.85% | -2.35% | 0.01% | -4.77% |
| c1ccc(Cc2nc3ccc(Nc4ncnc5ccccc45)cc3[nH]2)cc1 | 3.79% | 1.02% | 9.72% | 1.42% | -1.31% | 4.95% | 6.09% | 4.48% | 5.36% | 3.87% |
| COc1cc2ncnc(Nc3ccc(C)c(O)c3)c2cc1OC | 34.5% | 8.25% | 42% | 3.61% | 1.79% | 8.83% | 10% | 7.72% | 9.15% | 1.3% |
| O=C1Nc2ccc(-c3cccnc3)cc2C1=Cc1cc(Br)c(O)c(Br)c1 | 9.95% | 2.64% | 5.79% |  | -8.3% | 8.77% | 18.3% | 8.84% | 18.1% | -2.68% |
| O=C(Nc1ccc(Oc2ccc3[nH]c(NC(=O)c4ccco4)nc3c2)cc1)Nc1cc(C(F)(F)F)ccc1F | 37.4% | 0.93% | 21.9% |  | -9.02% | 4.64% | 60.7% | 3.75% | 72.5% | -0.98% |
| Cc1ccc2c(-c3ccnc(Nc4ccc5c(c4)OCCO5)n3)c(-c3ccc(C(F)(F)F)cc3)nn2n1 | 2.41% | 6.79% | 46.8% | -2.2% | 1.38% | 0.83% | 1.14% | 0.62% | 1.44% | 4.51% |
| CN(c1ccc(NC(=O)Nc2ccc(OC(F)(F)F)cc2)cc1)c1ccnc(Nc2cccc(S(N)(=O)=O)c2)n1 | 27.2% | 15.5% | 65.2% | -0.16% | 3.87% | 5.02% | 22.7% | 4.82% | 18% | -2.25% |
| Cc1nc(-c2ccccc2)n2nc(NCCCN3CCOCC3)ncc12 | 2.63% | 0.53% | 6.58% | 0.35% | 0.63% | 3.54% | 7.13% | 4.13% | 4.57% | 8.88% |
